Test results from the supplement of paper PMC11732987, “Enantioselective OTUD7B fragment discovery through chemoproteomics screening and high-throughput optimisation” (Communications Chemistry, 2025).

Key:
Assay in all cases: log2 ratio of Biotin-Ahx-Ub-VS probe labelling (fragment/DMSO); higher = less target engagement (more negative = stronger competition), active = hit call of the paper (q ≤ 0.05, log2 ratio ≤ -1)
Conditions in all cases: compound concentration: 200 uM; treatment time: 3 h
USP9X = USP9X (UniProt Q93008)
Procedure, shortened: (§1)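 Fragment (200 µM) or vehicle was incubated for 3 h with triplicate HEK293T lysate samples of 495 µg, which were then treated with Biotin-Ahx-Ub-VS at 0.5 µM final for 1 h. Labelled DUBs were enriched on NeutrAvidin, digested with LysC and trypsin, and analysed by diaPASEF LC-MS/MS. Values are average log2 fragment/vehicle ratios from an unpaired t-test on global-median-normalised Spectronaut label-free quantities, using proteins with ≥2 unique peptides.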

UniProt O00487 = molecular target: UniProt O00487
Procedure, shortened: as §1

UniProt O00507 = molecular target: UniProt O00507
Procedure, shortened: as §1

UniProt P51784 = molecular target: UniProt P51784
Procedure, shortened: as §1

UniProt Q5T2D3 = molecular target: T1, UniProt Q5T2D3
T1 sequence (whole entry): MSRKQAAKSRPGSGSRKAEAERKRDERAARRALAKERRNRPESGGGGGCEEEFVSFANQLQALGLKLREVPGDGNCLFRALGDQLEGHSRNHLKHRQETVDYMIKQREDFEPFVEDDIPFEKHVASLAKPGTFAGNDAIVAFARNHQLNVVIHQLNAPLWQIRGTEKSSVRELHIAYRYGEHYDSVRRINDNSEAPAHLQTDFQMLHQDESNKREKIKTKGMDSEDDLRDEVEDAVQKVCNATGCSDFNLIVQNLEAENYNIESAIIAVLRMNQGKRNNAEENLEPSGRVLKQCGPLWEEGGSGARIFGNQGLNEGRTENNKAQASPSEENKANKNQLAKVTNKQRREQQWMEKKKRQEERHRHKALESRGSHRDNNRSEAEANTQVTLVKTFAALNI
Procedure, shortened: as §1

UniProt Q8TE49 = molecular target: T2, UniProt Q8TE49
T2 sequence (whole entry): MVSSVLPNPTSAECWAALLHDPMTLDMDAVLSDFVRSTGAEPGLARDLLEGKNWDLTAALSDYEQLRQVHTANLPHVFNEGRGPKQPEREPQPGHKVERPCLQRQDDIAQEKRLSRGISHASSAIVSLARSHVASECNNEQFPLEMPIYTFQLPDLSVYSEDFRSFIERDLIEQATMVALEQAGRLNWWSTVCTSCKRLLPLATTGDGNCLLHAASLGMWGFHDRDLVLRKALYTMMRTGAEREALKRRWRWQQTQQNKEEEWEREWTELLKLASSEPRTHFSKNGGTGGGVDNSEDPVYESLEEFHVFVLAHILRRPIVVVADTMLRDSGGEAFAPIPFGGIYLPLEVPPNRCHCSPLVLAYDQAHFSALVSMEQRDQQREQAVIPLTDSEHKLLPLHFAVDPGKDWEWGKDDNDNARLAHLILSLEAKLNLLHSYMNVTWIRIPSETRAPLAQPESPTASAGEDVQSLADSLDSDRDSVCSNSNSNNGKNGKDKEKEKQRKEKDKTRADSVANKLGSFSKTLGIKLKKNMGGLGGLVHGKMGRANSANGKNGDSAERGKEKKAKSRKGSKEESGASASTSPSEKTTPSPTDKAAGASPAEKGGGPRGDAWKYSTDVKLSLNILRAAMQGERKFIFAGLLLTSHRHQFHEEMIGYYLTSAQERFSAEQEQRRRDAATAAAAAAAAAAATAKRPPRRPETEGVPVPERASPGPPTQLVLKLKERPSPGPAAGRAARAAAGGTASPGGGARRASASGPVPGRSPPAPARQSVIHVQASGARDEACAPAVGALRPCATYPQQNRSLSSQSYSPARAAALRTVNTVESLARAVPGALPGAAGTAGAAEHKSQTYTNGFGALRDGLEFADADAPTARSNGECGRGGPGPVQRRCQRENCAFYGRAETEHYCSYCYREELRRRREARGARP
Procedure, shortened: as §1

UniProt Q9P2H5 = molecular target: T3, UniProt Q9P2H5
T3 sequence (whole entry): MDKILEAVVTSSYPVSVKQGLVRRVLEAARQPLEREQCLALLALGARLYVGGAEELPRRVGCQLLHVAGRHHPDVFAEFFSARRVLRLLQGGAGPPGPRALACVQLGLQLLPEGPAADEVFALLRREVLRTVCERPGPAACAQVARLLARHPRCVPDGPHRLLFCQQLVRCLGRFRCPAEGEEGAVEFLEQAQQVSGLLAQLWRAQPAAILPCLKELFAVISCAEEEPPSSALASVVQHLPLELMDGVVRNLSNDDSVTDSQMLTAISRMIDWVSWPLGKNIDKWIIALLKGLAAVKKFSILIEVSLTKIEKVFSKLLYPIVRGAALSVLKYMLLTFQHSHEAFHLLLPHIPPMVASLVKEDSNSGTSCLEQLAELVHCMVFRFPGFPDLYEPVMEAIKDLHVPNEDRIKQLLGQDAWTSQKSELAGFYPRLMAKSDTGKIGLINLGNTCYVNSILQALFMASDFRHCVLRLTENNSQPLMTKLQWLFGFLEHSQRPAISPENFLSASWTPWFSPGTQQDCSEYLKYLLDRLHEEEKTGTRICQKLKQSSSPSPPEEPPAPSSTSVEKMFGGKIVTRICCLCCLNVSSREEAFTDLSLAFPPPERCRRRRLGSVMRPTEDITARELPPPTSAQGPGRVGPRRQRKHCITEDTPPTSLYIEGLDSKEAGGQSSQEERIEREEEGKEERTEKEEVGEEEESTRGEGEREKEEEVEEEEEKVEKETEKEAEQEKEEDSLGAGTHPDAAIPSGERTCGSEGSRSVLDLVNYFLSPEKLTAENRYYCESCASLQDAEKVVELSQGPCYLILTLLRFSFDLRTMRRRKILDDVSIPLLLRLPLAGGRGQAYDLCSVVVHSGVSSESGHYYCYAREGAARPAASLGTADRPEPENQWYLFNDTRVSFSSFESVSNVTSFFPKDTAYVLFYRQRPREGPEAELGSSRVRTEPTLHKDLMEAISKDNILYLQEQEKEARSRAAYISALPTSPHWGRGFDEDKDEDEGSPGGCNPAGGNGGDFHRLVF
Procedure, shortened: as §1

UniProt Q9UGI0 = molecular target: T4, UniProt Q9UGI0
T4 sequence (whole entry): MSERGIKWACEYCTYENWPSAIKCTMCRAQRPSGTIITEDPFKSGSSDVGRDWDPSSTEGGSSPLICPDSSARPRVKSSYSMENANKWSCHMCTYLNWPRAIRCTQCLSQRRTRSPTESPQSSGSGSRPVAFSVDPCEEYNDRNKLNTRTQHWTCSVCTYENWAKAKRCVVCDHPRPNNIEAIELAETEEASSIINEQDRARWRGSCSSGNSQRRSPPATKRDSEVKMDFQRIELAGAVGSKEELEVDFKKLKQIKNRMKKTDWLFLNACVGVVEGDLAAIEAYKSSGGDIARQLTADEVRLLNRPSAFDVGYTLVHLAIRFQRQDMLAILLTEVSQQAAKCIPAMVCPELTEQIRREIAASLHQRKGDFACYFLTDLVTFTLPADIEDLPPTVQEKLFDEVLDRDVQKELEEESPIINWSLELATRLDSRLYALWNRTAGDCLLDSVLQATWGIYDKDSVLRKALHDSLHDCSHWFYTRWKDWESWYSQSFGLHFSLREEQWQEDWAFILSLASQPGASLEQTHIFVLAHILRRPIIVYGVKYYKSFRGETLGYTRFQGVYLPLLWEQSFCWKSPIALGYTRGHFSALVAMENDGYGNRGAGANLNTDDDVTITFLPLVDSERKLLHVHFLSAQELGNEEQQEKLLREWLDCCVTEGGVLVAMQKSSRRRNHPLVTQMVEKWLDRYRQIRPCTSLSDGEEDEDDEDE
Procedure, shortened: as §1

YOD1 = molecular target: T5, YOD1 (UniProt Q5VVQ6)
T5 sequence (whole entry): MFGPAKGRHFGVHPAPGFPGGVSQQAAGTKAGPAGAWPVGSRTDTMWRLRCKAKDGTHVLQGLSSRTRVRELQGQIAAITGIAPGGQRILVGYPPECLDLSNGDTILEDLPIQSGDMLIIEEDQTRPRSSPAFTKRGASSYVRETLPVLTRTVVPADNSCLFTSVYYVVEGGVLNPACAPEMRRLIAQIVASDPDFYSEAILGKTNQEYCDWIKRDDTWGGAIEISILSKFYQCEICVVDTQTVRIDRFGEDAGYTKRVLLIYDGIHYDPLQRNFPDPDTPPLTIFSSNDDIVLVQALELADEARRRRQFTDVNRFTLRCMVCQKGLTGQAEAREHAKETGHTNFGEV
Procedure, shortened: as §1

Measured: log2 ratio of Biotin-Ahx-Ub-VS probe labelling

Chain of USP9X (Q93008 whole entry, the tested form may be a part): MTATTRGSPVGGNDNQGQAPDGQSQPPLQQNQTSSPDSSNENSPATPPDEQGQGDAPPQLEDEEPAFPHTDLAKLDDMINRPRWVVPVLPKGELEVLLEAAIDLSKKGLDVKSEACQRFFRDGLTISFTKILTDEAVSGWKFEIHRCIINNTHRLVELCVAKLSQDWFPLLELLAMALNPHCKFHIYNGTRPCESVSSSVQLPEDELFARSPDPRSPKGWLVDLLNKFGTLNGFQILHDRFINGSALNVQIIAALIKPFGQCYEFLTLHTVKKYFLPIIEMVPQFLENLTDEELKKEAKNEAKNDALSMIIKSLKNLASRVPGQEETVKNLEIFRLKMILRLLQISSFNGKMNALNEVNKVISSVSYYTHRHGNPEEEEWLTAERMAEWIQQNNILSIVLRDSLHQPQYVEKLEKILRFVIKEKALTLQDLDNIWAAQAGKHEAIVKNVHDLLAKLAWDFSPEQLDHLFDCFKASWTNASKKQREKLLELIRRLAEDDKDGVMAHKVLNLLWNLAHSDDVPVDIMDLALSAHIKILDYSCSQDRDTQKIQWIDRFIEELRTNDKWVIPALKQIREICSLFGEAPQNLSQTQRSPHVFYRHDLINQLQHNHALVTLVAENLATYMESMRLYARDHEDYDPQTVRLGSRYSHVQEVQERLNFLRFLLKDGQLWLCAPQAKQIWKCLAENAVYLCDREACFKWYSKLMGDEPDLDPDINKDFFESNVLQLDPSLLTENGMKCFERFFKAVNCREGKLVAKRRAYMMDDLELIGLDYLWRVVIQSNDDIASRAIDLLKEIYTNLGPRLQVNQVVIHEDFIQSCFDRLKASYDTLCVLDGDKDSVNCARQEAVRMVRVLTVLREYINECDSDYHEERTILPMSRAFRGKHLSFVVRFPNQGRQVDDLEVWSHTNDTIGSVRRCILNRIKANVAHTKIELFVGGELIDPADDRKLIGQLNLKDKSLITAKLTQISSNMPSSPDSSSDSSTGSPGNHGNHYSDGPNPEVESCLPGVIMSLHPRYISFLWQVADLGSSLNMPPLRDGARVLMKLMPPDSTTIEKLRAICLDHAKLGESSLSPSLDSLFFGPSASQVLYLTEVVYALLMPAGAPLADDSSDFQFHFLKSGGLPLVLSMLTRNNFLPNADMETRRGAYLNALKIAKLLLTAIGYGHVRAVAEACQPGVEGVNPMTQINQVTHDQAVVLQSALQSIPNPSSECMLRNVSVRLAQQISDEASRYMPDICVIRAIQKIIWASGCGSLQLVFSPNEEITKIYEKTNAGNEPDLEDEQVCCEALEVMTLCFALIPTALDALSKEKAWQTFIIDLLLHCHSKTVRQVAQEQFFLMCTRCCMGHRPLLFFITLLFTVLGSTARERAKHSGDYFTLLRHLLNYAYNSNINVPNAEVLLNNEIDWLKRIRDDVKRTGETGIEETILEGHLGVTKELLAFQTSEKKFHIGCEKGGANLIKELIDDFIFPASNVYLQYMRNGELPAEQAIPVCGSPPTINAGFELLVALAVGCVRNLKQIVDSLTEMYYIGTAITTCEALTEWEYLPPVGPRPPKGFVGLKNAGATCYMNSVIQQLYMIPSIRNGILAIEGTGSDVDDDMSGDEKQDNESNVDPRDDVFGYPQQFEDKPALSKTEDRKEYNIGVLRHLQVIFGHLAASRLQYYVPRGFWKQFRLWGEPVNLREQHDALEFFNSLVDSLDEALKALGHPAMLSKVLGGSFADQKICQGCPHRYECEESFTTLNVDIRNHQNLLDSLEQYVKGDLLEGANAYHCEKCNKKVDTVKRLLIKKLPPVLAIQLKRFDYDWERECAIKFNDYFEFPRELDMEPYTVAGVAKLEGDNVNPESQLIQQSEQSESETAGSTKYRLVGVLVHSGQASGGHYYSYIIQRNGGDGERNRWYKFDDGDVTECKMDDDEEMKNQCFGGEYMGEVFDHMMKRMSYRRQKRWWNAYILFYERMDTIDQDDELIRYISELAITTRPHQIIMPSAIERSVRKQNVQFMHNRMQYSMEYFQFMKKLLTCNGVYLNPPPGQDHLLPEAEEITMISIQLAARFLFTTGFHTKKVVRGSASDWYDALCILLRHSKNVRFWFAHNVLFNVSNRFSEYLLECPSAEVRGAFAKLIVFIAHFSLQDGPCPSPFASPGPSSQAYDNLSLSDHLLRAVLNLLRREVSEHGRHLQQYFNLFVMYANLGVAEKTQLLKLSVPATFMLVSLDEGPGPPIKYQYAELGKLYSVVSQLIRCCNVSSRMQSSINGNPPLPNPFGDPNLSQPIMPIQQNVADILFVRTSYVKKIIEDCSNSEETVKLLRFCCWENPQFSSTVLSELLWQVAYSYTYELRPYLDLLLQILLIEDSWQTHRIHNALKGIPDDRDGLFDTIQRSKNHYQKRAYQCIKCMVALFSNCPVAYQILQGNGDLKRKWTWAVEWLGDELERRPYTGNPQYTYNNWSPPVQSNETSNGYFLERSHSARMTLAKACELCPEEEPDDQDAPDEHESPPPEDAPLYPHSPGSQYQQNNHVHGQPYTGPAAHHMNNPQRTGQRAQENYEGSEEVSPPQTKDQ
Chain of UniProt P51784 (P51784 whole entry): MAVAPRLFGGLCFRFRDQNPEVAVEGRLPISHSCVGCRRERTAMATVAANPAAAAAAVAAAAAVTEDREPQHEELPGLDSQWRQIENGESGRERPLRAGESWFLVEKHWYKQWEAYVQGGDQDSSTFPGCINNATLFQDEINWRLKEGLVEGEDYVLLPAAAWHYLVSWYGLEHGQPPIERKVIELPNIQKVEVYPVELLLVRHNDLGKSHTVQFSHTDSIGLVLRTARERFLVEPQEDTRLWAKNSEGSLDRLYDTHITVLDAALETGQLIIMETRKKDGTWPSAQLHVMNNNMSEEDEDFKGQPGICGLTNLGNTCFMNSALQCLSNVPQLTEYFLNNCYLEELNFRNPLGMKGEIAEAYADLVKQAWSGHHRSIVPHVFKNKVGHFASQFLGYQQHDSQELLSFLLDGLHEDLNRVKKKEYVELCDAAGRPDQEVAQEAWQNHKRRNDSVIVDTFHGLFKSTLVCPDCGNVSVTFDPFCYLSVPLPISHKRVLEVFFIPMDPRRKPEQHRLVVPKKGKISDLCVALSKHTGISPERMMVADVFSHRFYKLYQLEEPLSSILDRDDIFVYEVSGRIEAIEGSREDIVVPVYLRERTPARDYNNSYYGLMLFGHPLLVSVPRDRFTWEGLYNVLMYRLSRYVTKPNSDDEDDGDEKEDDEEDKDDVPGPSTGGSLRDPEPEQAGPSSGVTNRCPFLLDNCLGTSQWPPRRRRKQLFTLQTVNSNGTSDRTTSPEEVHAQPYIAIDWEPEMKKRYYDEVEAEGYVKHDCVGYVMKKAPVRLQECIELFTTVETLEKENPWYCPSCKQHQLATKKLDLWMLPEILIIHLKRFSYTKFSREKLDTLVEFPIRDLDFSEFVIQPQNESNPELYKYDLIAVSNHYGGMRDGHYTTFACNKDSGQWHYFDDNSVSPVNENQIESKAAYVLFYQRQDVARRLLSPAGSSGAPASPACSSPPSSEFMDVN
Chain of UniProt O00487 (O00487 whole entry): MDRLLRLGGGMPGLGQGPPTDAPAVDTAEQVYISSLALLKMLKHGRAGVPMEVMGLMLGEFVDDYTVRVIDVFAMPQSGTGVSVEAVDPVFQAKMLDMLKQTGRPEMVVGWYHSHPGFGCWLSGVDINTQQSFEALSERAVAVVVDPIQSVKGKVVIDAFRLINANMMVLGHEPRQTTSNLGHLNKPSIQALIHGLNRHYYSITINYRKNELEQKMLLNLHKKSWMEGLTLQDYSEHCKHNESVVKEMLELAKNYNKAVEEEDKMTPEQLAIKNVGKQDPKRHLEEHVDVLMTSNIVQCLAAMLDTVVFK

CC1CN(c2ccc(NC(=O)CCl)cc2)CC(C)O1 (centres undefined)
inactive: USP9X -0.166 | UniProt O00487 -0.0932 | UniProt O00507 -0.0662 | UniProt P51784 0.0387 | UniProt Q5T2D3 -0.298 | UniProt Q8TE49 -0.392 | UniProt Q9P2H5 -0.0224 | UniProt Q9UGI0 -0.221 | YOD1 -0.123
